Laboratory results taken from the supplement of paper PMC11417369.
In all, about 25,000 sequences were measured (“ln(normalized median fluorescence intensity)”: median about 9.3, highest 2% from about 10 on). Shown is part of a subset that was picked to be rich in the highest values.

Test system: PF3D7_0420300 AP2 domain 1 (GST-tagged)
Assay: gcPBM binding intensity (ln(normalized median fluorescence intensity)); higher = stronger DNA binding
Procedure, shortened: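 An Agilent 4 × 180k array of primer-extended double-stranded 36-bp intergenic genomic probes, with negative controls, was incubated for 1 h with GST-tagged P. falciparum DNA-binding domains expressed in E. coli. Alexa488 anti-GST antibody detected bound protein, scanned at 488 nm. Binding intensity is the highest Masliner-normalised natural-log median intensity across replicate spots of either probe orientation.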

Sequence	gcPBM binding intensity (ln)
AGTAACTAATTAAATGCATGTCGATATATATTATAT [TGCATGCA_site1038]	9.35
AAAAAAAAAAGACACACACACACACGGAGATATATA [CACACA_site6216]	10.3
AATATAAGCAAATACACACACACATATATATATATA [CACACA_site3805]	10
GTTAATATACATAAACGTACAGAATTATTATGAGTT [XGTACX_site5185]	9.13
AGGATACACGGACACACACACATATATATATATATA [CACACA_site4654]	9.9
AAAAAAAACGGACACACACACATTCAATATAAAACA [CACACA_site4189]	10.2
CACAAAAATAAACACACACACATATATATTTATTAT [CACACA_site5923]	10.2
TAATAAAAAATATATACACACAAATAAATAAATAAA [CACACA_site4037]	9.83
ATAATATATAAACACACACACATATATAAATACATT [CACACA_site4466]	10.1
AACAAAATAAAACACACACACAAATGTACATATATA [CACACA_site2424]	10.2
AATATGAACAGACACACACACACAAAAAAAAAAAAA [CACACA_site2012]	10
TATGAAGAAAAGAATTGTACGATGTTTATTTTGTAT [XGTACX_site8614]	9.22
CACCCACTAATAAACACACACATATATATATATATA [CACACA_site389]	9.62
TATATCTCATAGTATACACACACACCCACCCACATA [CACACA_site8513]	10.3
TTTTTTTTTTTTTTTTGTACATATATATAAAAAATA [XGTACX_site2772]	8.49
TATACGCAGAAACACACACACATACACCCACATACA [CACACA_site1723]	10
TATATATAGAAACACACACACACCAAAGCGTAGCGC [CACACA_site62]	10
GGCAACATTTGAAACACACACACATACAAACAAACA [CACACA_site3307]	9.97
TGAAAAAAGAAAAATACACACATATAACATAATATA [CACACA_site7126]	9.83
CATATAAAAAGACACACACACACATATATATATATA [CACACA_site940]	10
AAAAAAAACGGACACACACACATACAAAATATATAT [CACACA_site4910]	10.2

Sequence	gcPBM binding intensity (ln)
AAAAAAAAAGATCACACACACATAAATATAAACAAA [CACACA_site5285]	10.2
ATATTTTTTTTTTTCACACACATTTAGATTGTATTA [CACACA_site3137]	9.86
CACTAAAATAGACACACACACACACGGATATAAATA [CACACA_site7873]	10.3
AAAAAAAAAAGACACACACACAATAGTATATAAATC [CACACA_site6579]	10.2
TAATCGAAACAAAGAACATGCAAACATATACCTATA [TGCATGCA_site894]	9.6
TACACGCTAAAATACACACACACACCCACATATATA [CACACA_site4153]	10.2
TATCCATATTTGTTCACACACACACCCATTTATATA [CACACA_site3571]	10.2
ATTTTTTTTTTTTTTTTGGGGGGGTATACTTTTAAA [CACACA_negctrl_site1020]	10.8
AAGGGGTAAAGAAAAACACACAAAAAATAAAAATAT [CACACA_site361]	9.65
ACTTGACACGGACACACACACATATATAAAAAAAAA [CACACA_site4576]	9.87
ATATATATATAATTATATAAAATATATCATATGTTA [XGTACX_negctrl_site47]	9.15
TTGTTCTAATATATTGCACACGTAAAAATATAGGTA [CACACA_site8195]	9.3
TATATTATTTATTAGACACACATTATTAAAATATTT [CACACA_site4737]	9.19
AAAACAGACAAACACACACACACATATATATATATA [CACACA_site3393]	10
TATATATATATACATACATGCATATATATATATATA [TGCATGCA_site513]	9
ATAAATAAAGGACACACACACACACTAGAAAAAAAA [CACACA_site5450]	10
CTATATGTATAAAGTTGTACAGTTTTTCAAAGTTAA [XGTACX_site6652]	9.03
AATACCCAAGGACACACACACACATATATATATATA [CACACA_site8345]	10.2
CTAGCAAATACATACACACACACACCCATACATATA [CACACA_site3496]	10.3
GTTTGGTGGTGTTTTGGTACGTACGGGGGGGTATGT [XGTACX_site1983]	10.9
ATTTGGCATAGACACACACACACACGCACGCACATA [CACACA_site6424]	10.4

Sequence	gcPBM binding intensity (ln)
TTATTTAAACAAATCACACACAAATATATATACATA [CACACA_site2019]	9.71
GTTACACCAACAAACACACACACACCCACCCACAAA [CACACA_site2427]	10.2
CATAATATGACATACACACACAAAAAAAAAAAAATA [CACACA_site1285]	9.91
ACAAAATAAAGACACACACACAAACACAAAAAAATA [CACACA_site7568]	10.2
ATTAAATACATTAACACACACACAAATATATACATA [CACACA_site2881]	10.1
ATTAAAAGGGGGTTTACATGTGTGTGTGTAATATGG [TGCATGCA_negctrl_site293]	10.2
AAAATTTTCTTTTTATGTACACATAATTTTACCGGA [XGTACX_site5276]	9.18
TATATACATAGACACCCACACACAAAAAAAAAAAAA [CACACA_site8186]	9.75
AAAAATTTGGCATACACACACACACGCACACGCACA [CACACA_site6422]	10.2
AGCACAGACGGACACACACACACACCCACAGACACA [CACACA_site4358]	10.2
ATAAATGACAAATTAACACACATATATTATAGATAT [CACACA_site7770]	9.68
TTTTATGATAATTTTGCACACACTTAGGAAAAATTA [CACACA_site1556]	9.31
TTAATAAGAGAGCAATAGGTGGACTGTTTCTTTTAT [CACACA_negctrl_site1239]	9.22
TGAACACGCACAAATACACACAAAAAAAATAAATAA [CACACA_site6257]	9.63
AAATTCCACGAACACACACACATATAAATAAATAAA [CACACA_site6697]	9.97
ATAAATATAGGACACACACACATATTATATATATAT [CACACA_site5658]	10.1
AATAAAAAGTAATAATAACGTATAATTTATTATACT [TGCATGCA_negctrl_site414]	9.14
TACACGCATAGACACACACACACACGCATATAAATA [CACACA_site6446]	10.3
TGATATCTTAAGAAATGTACAAAGATATAACCATTT [XGTACX_site1913]	9.11
TTTTTAAAAAAAAATAGAGAGTCAAAGTATGTGGCG [CACACA_negctrl_site194]	9.32
TTTTATATATTATATACACACATATATATATATATA [CACACA_site2999]	9.29
